About 530 (0.24%) of roughly 220,000 compounds were called active. This excerpt belongs to a sample that is enriched for actives. Measured potencies and affinities stand elsewhere. Unmarked numbers belong to inactive results. Cut-off read from the data, not from the text of the source: active = inhibition above about 13%; inconclusive = no clear call, values can overlap the other calls; inactive = below that.
target: Bifunctional protein GlmU (Mycobacterium tuberculosis (strain ATCC 25618 / H37Rv)) (UniProt P9WMN3); assay: inhibition of mycobacterial GlmU enzyme – biochemical, glucosamine-1-phosphate acetyltransferase (AID 1376);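 note: 0% = complete reaction with vehicle and 100% = reaction without substrate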; settings: M. tuberculosis GlmU acetyltransferase enzyme assay; stronger effect = higher value;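 tested at 30 µM in the primary screen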
Sequence (P9WMN3 whole entry, looked up): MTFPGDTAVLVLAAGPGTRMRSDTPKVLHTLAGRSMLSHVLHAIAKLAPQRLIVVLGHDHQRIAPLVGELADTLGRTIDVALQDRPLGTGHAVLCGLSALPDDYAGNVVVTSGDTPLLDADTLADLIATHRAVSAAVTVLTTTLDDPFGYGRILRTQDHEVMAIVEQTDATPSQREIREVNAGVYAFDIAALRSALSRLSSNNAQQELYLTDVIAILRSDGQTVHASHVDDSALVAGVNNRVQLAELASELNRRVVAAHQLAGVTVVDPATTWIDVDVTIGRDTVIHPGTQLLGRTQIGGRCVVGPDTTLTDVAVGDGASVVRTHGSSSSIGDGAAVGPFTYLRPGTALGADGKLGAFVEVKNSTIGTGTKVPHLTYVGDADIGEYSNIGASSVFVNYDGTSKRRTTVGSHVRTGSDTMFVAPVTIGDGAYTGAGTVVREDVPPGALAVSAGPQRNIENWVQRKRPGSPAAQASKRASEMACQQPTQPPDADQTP

| Compound | inhibition |
| --- | --- |
| COc1ccc(C(=O)NC2(C(F)(F)F)C(=O)Nc3c2c(=O)[nH]c(=O)n3CCc2ccc(OC)c(OC)c2)cc1 (configuration not stated) | -0.41% |
| N#CC(c1nc2ccccc2nc1OCCO)S(=O)(=O)c1ccccc1 (configuration not stated) | 12.9% (active) |
| c1cnc2ccc(C(c3nnnn3C3CCCCC3)N3CCN4CCCC4C3)cc2c1 (configuration not stated) | -1.69% |
| S=c1[nH]nc(-c2ccccc2)n1/N=C/C=C/c1ccco1 | 6.1% |
| N=C1/C(=C\c2ccc(-c3cc(Cl)cc(Cl)c3)o2)C(=O)N=C2SC=C(c3ccccc3)N12 | -7.2% |
| NC(=O)[C@H]1CC2(CC(c3cccc(NC(=O)CC(c4ccccc4)c4ccccc4)c3)=NO2)CN1C(=O)CC(c1ccccc1)c1ccccc1 (some centres not stated) | 2.76% |
| O=c1c2c([nH]c3ccccc13)CCCCC2 | 5.9% |
| COc1ccc(N/C=C2/Sc3ccccc3NC2=O)cc1 | 0.09% |
| COc1ccc2[nH]c3c(N4CCc5ccccc5C4)ncnc3c2c1 | 0.43% |
| Cc1ccc(-n2ncc3c(=O)[nH]c(SC(C)C)nc32)cc1 | -6.03% |
| CC(=O)c1cccc(NC(=O)C2CCCN(S(=O)(=O)c3cccc4cccnc34)C2)c1 (configuration not stated) | 13.1% (active) |
| COc1ccc(Cl)cc1S(=O)(=O)NC1CC(C)(C)NC(C)(C)C1 | 4.3% |
| Cc1ccc2nc(C)cc(N/N=C/c3cccnc3)c2c1 | -6% |
| COc1ccc(OCc2n[nH]c(=S)o2)cc1 | 2.56% |
| O=C1CN(c2ccc(Cl)cc2)C(=O)CN1NC(=S)Nc1ccc(Cl)cc1 | -0.02% |
| Cc1cc(C(F)F)n2ncc(C(=O)NCc3ccccc3)c2n1 | 1.36% |
| CN1C(=O)C(=Cc2ccc(Sc3ccccc3)o2)C(=O)N(C)C1=O | -2.7% |
| COc1ccc(-c2c3c(=O)n(C)c(=O)n(C)c3cn2-c2cccc(OC)c2)cc1 | 14% (active) |
| COc1ccc(/C=C/C(=O)NNc2cc(=O)n(C)c(=O)n2C)cc1OC | 3.78% |
| CCOC(=O)c1sc(Nc2ccccc2Cl)nc1C | 1.72% |
| CCCCOC(=O)CSc1nc2ccccc2o1 | 6.41% |
| O=C(COC(=O)c1ccc(S(=O)(=O)N2CCCC2)cc1)Nc1ccc(N2CCOCC2)cc1 | -1.26% |
| Cc1cccc(C)c1N1CCN(C(=O)N2CCOCC2)CC1 | 1.63% |
| CN(C)c1nc(N/N=C\c2ccc(Cl)c([N+](=O)[O-])c2)nc(Nc2ccc(F)cc2)n1 | 3.5% |
| O=C1NC(=O)N(c2cccc(Cl)c2)C(=O)/C1=C\c1ccc(Sc2nc3ccccc3[nH]2)o1 | 22.4% |

| Compound | inhibition |
| --- | --- |
| Cc1ccc(-n2ncc3c(=O)n(-c4ccc(C)c(C)c4)c(C)nc32)cc1 | 48.2% (active) |
| COC(=O)CCN(C(=O)c1cccc([N+](=O)[O-])c1)c1ccccn1 | 2.81% |
| Cc1cc(-c2ccccc2C(=O)NCc2ccccc2)on1 | 2.22% |
| CCn1c(-c2ccc(N)cc2)nc2ccccc21 | 4.62% |
| Cc1cc(C(=O)CSc2n[nH]c(N)n2)c(C)n1-c1ccccc1 | 1.04% |
| Cc1cc(O)c2c(c1)C(=O)c1cc(O)cc(O)c1C2=O | -2.62% |
| CC(=O)Nc1ccc2nc3ccccc3nc2c1 | 3.15% |
| O=C1N=c2ccccc2=C1c1sc(=S)n(NC(=O)c2cccc(O)c2)c1O | -0.24% |
| COc1cc2c(cc1O)C(SC)=NC(C)(C)C2 | 14.9% (active) |
| C=CCOC(=O)C1=C(C)N(C)C(=O)NC1c1cc2c(cc1Br)OCO2 (configuration not stated) | 0% |
| Cc1ccc(C=C2C(=O)c3ccccc3C2=O)o1 | 2.45% |
| CCCCNC(=O)Oc1cc(CCl)on1 | -3.53% |
| Cn1c(=O)c2c(SCC(=O)NCCc3ccccc3)nc(C3CC3)nc2n(C)c1=O | 1.2% |
| COc1ccc(C(=O)OCC(=O)Nc2cc(S(=O)(=O)N3CCOCC3)ccc2N2CCCC2)cc1 | 0.15% |
| COc1ccc(N=C2NC(=O)/C(=C\C=C\c3ccco3)S2)cc1 | 8.93% |
| COc1cc(/C=C2/C(=N)N3C(c4ccccc4)=CSC3=NC2=O)ccc1OCC(=O)O | 14.6% (active) |
| Nc1nc(=S)c2ncn(C3CCCC3)c2[nH]1 | 7.24% |
| Cc1ccc(-n2cccc2/C=C2/NC(=O)N(CC(=O)Nc3cccc(C)c3)C2=O)cc1 | 10.8% |
| O=C(c1ccc2c(c1)OCO2)N1CCC2(CC1)OCCO2 | 5.09% |
| Cc1cccc(N2C(=O)NC(=O)/C(=C/c3ccc(-c4ccc(C(=O)O)c(Cl)c4)o3)C2=O)c1 | -1.08% |
| COc1ccc(OC)c(C(c2c(O)c3ccccc3oc2=O)c2c(C)n(C)n(-c3ccccc3)c2=O)c1 (configuration not stated) | 13.2% (active) |
| CCOc1ccc(NC(=O)C2=C(C)C(=O)OC23CCC(C)CC3)cc1 (configuration not stated) | 3.82% |
| CCOC(=O)NC(NCc1ccccc1)(C(F)(F)F)C(F)(F)F | -2.58% |
| c1ccc(-n2nnc(-c3cccnc3)n2)cc1 | 1.76% |
| CCN(C(=O)CN1CCN(S(=O)(=O)c2ccccc2C(F)(F)F)CC1)c1c(N)n(Cc2ccccc2)c(=O)[nH]c1=O | -6.69% |

| Compound | inhibition |
| --- | --- |
| Cc1cccc(N2C(=O)C(O)=C(C(=O)c3cccs3)C2c2ccc(Cl)cc2)n1 (configuration not stated) | 3.09% |
| O=C(NC12CC3CC(CC(C3)C1)C2)c1cccnc1 | 2.68% |
| CCCCC(CC)C1OCC(CN2CCCCC2)O1 (configuration not stated) | 7.5% |
| Cc1cc(Cc2ccc(N)c(C)c2)ccc1N | -3.87% |
| Clc1cccc(/C=N/Nc2nc(Cl)nc3ccccc23)c1 | -3.16% |
| CCN(CC)C(=S)SC1=CCS(=O)(=O)C1 | -2.51% |
| CCOc1ccc(S(=O)(=O)N2CCN(C(=S)NC3CC3)CC2)cc1 | 4.79% |
| CCN(CC)CCN(Cc1cc2ccc(C)cc2[nH]c1=O)C(=O)NC1CCCCC1 | 14.2% (active) |
| COc1ccc(Cl)cc1NC(=O)NC(C)c1ccncc1 (configuration not stated) | 13% (active) |
| CCOC(=O)c1cnc(-n2nc(C)cc2C)nc1Oc1ccc(C#N)cc1 | 13.1% (active) |
| COc1ccccc1/C=N/NC(=O)C(=O)NCc1cccnc1 | 3.16% |
| O=C(O)c1cc(-c2ccccc2)nc2nc(N3CCCCC3)sc12 | -4.63% |
| Cc1noc(NS(=O)(=O)c2ccc(N/C=C\C(=O)c3ccc(F)cc3)cc2)c1C | 4.6% |
| CC12CCC(C(=O)NC(c3ccccc3)c3ccccc3)(OC1=O)C2(C)C (configuration not stated) | 13.4% (active) |
| Cc1cc(C(=O)N/N=C/c2sc(N3CCOCC3)nc2-c2ccccc2)c(C)o1 | 6.62% |
| Cc1cccc(C)c1NC(=S)N/N=C1\CC2CC=CC12 (configuration not stated) | 14.2% (active) |
| Cc1cc(C)nc(Sc2ccc(/C=C(\C#N)C(N)=O)o2)n1 | 3.14% |
| O=C(CSc1nc2ccccc2s1)CSc1nc2ccccc2s1 | -0.56% |
| COc1ccc(N=c2ssnc2Cl)cc1 | 5.49% |
| OC(CNCc1ccc2c(c1)OCO2)COc1ccc(F)cc1 (configuration not stated) | -6.96% |
| O=C(O)C(c1ccccc1)C(c1ccccc1)c1ccccc1 (configuration not stated) | 2.54% |
| CC(=O)Nc1ccc(Nc2nc(C)c([N+](=O)[O-])c(Nc3ccccc3)n2)cc1 | 5.98% |
| Cc1ccc(C2=CSC3=NS(=O)(=O)CCN23)cc1C | -2.13% |
| C#CCOc1ccc2c(C)cc(=O)oc2c1 | 13.2% (active) |
| CCN1CCN(CCC2Oc3cc([N+](=O)[O-])ccc3NC2=O)CC1 (configuration not stated) | -2.08% |

| Compound | inhibition |
| --- | --- |
| Cc1cc2nc(-c3ccc(SCc4ccc(C#N)cc4)nc3)[nH]c2cc1C | 0.22% |
| CC12CCC(C/C1=N\OC(=O)c1ccc(F)cc1)C2(C)C (configuration not stated) | 1.74% |
| Cc1c(Br)c(=O)oc2c(C)c(O)ccc12 | -1.97% |
| S=c1[nH]nc(COc2ccc(Cl)cc2)o1 | 13.3% (active) |
| Cc1ccc(OCC(=O)Nc2ccc(S(=O)(=O)N3CCCCC3)cc2)c([N+](=O)[O-])n1 | -4.33% |
| N#Cc1ccc(N=c2ssnc2Cl)cc1 | 18.4% |
| CC1CCC(NC(=O)c2ccc(/C=C3\Oc4ccccc4N(C)C3=O)cc2)CC1 (configuration not stated) | -2.49% |
| Cn1c(=O)c([N+](=O)[O-])c(NCc2ccc3c(c2)OCO3)c2ccccc21 | 0.57% |
| Cn1c(SCc2ccccc2)nnc1-c1cnccn1 | -1.68% |
| CCOC(=O)c1[nH]c2cc(OC)c(OC)cc2c1NC(=O)c1ccc2c(c1)OCO2 | 17.8% (active) |
| CN1CCN(C(=S)Nc2ccccc2Cl)CC1 | 7.2% |
| CCSC1=NCCN1C(=O)c1c(-c2ccccc2Cl)noc1C | 4.4% |
| COc1ccc(C(=O)O)c(O)c1 | 1.05% |
| C=CCn1c(COc2ccccc2)nnc1SCC(=O)Nc1ccc(S(N)(=O)=O)cc1 | 0.44% |
| COCCCNc1nc2nonc2nc1N1CCN(C2CCCC2)CC1 | -4.2% |
| Oc1cccc2cc3cccc(O)c3c(O)c12 | -0.27% |
| O=C1C(Cl)=C(Nc2ccccc2)C(=O)c2ccccc21 | -4.13% |
| COc1cc(C(=O)O/N=C(\N)c2ccccn2)cc(OC)c1OC | 13.3% (active) |
| Cc1ccc(-n2c(C)cc(/C=c3/sc4nc5ccccc5n4c3=O)c2C)cc1 | 0.75% |
| CCOC(=O)/C(C#N)=C/Nc1ccccc1OC | 1.82% |
| NS(=O)(=O)c1ccc(CNC(=O)NC2(c3ccccc3)CC2)cc1 | -5.17% |
| Cc1c(Nc2cc(N3CCOCC3)c3nonc3c2[N+](=O)[O-])c(=O)n(-c2ccccc2)n1C | -3.88% |

Reference: PubChem BioAssay AID1376 (SRMLSC, 2008)
